Sampled rows, rich in hits. Any-hit rate of the full collection: about 1.6%.
GC-B act = GC-B (human) receptor activation | HEK293-GC-B cells, CNP EC30, cGMP TR-FRET; 0% at EC30 CNP, 100% saturating CNP | activation, % at 10 µM | hit rate 0.11% among 370,000;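 active means activation at 10 µM reaching about 35% in either raw or pattern-adjusted values, limit read from the data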
GC-A act = GC-A (human) enzyme activation; hit rate 0.14% among 370,000; AID 1671463; HEK293 GC-A cells, cGMP TR-FRET, EC30 ANP; 0% at EC30 ANP, 100% saturating ANP; P16066; activation, % at 10 µM; in the data active means activation above about 40%
Target sequence (P16066 whole entry, looked up): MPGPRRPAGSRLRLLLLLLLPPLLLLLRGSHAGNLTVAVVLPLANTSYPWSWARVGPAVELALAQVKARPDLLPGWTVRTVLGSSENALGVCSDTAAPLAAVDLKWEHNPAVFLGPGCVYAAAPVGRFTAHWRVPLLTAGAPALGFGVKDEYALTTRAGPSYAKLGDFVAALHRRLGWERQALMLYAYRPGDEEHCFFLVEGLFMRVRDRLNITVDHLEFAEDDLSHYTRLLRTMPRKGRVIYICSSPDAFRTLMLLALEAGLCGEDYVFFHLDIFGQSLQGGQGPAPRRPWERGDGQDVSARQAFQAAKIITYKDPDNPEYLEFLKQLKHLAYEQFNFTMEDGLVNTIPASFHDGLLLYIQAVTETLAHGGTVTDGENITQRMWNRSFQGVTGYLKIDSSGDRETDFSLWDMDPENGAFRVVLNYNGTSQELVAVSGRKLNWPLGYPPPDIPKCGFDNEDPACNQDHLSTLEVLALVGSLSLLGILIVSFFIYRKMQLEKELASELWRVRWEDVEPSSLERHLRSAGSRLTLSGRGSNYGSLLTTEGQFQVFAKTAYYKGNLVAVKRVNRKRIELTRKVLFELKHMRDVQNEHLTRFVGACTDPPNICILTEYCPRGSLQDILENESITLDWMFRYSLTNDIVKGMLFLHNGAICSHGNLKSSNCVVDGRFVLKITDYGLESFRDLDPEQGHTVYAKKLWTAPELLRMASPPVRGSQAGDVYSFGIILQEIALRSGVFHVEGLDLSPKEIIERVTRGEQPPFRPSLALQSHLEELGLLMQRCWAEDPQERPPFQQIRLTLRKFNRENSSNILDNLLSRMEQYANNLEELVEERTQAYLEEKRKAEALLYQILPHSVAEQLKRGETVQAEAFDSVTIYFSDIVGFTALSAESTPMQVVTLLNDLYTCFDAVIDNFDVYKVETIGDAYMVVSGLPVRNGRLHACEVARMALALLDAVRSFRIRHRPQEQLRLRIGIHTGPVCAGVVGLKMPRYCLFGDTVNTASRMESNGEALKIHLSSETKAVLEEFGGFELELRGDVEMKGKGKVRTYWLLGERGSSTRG
V-ATPase pH = alters yeast V-ATPase proton transport | S. cerevisiae, pHLuorin cytosolic pH fluorescence | response, % at 10 µM | AID 504577 | hit rate 0.37% among 350,000; in the data active means response mostly above about 7.3%, no sharp cut-off; inactive means mostly below about 5.4%; further: actives read high
PG9 Ab binder = small molecules binding HIV-1 gp120 antibody PG9. TR-FRET gp120-PG9 antibody binding. inhibition, % at 6.7 µM. hit rate 0.43% among 360,000; in the data active means inhibition above about 8.5%
NR1D1 modulator = modulates human Rev-erb alpha binding to DNA | activity, % at 10 µM | P20393 | hit rate 0.79% among 370,000 | Rev-erbα–FITC-DNA binding, fluorescence polarization, 90 min;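 active means activity above about 14%, limit read from the data; passing the limit was not always enough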
NR1D1 mod conf = Rev-erb alpha (human) modulation, hit confirmation | shares compounds with NR1D1 modulator | Rev-erb alpha FITC-DNA binding, fluorescence polarization, 90 min | activation, % at 25 µM | hit rate 61% among 3,000 | AID 1259319;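 active means activation at or above a set limit, or at least 3 SD above the negative control mean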
RORg DNA counter = affects RORgamma DNA binding in a Rev-erb alpha counter-screen; purified RORgamma protein-FITC-DNA binding, fluorescence polarization; IC50, µM; shares compounds with NR1D1 modulator; hit rate 8% among 910; AID 1259320;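 active means Compounds whose fitted half-maximal concentration for disrupting protein-DNA binding is below 10 micromolar; the record names Rev-erb in its text, so the target is in doubt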
Of the large screens only hits and unclear results are named; the others gave an inactive call (follow-up assays come after a bar, where shown).

CCCCn1c(SCC(=O)Nc2cc(C)on2)nc2ccsc2c1=O	NR1D1 modulator 45 | NR1D1 mod conf 27
O=C(CSc1nc(C2CC2)nc2sc3c(c12)CCCC3)NCc1ccco1	NR1D1 modulator 27 | NR1D1 mod conf inactive
O=C(Nc1ccc(Br)cc1F)c1ccc2nsnc2c1	NR1D1 modulator 31 | NR1D1 mod conf 22
O=C(Nc1nc2ccc(Cl)cc2s1)c1cccc(N2C(=O)CCC2=O)c1	GC-A act 74, NR1D1 modulator 43 | NR1D1 mod conf inactive
CCOC(=O)CC(=O)CSc1nc(C)nc2c1oc1ccccc12	none
COc1cccc(C(=O)CSc2nnc(-c3cc(OC)cc(OC)c3)o2)c1	NR1D1 modulator 27 | NR1D1 mod conf 36 | RORg DNA counter inactive
Brc1ccc(Sc2cnc3ccccc3n2)cc1	NR1D1 modulator 49 | NR1D1 mod conf 35 | RORg DNA counter inactive
Cc1cc(NC(=O)CSc2nc3c(C)ccc(C)c3cc2C#N)no1	NR1D1 modulator 74.5 (no result: V-ATPase pH) | NR1D1 mod conf 36.2 | RORg DNA counter inactive
COc1ccc(C)c2sc(=NC(=O)C(C)C)n(C)c12	NR1D1 modulator 158.4 | NR1D1 mod conf 10.7
CCOC(=O)c1cc2c(nc1NC(=S)Nc1ccccc1)CC(C)(C)OC2	none
CCOC(=O)c1csc(NC(=O)C2CCCN(S(=O)(=O)c3ccc(Br)s3)C2)n1 (stereo unspecified)	none (no result: V-ATPase pH, PG9 Ab binder)
CCOC(=O)c1sc(NC(=O)CSc2nc3ccccc3o2)c(C(=O)OCC)c1C	none
N#C/C(=N/Nc1ccc([N+](=O)[O-])cc1)C(=N)N1CCCCC1	NR1D1 modulator 28 | NR1D1 mod conf 20
Cc1nn(C)cc1NC(=O)C[C@H]1CC[C@H]2[C@@H](COc3ccc(NC(=O)Nc4ccccc4)cc3C(=O)N2C)O1	NR1D1 modulator 42 (no result: V-ATPase pH, PG9 Ab binder) | NR1D1 mod conf 21
CCCCCCNC(=O)C(C#N)c1nc2ccccc2nc1N1CCOCC1 (stereo unspecified)	NR1D1 modulator 40 | NR1D1 mod conf 34 | RORg DNA counter inactive
CCN(CC)S(=O)(=O)c1ccc(C(=O)Nc2ccc(C(F)(F)F)n(C)c2=O)cc1	none
CN1C(=O)c2cc(NC(=O)Nc3ccccc3)ccc2OC[C@H]2O[C@@H](CC(=O)NC3CCC3)CC[C@@H]21	NR1D1 modulator 49 (no result: V-ATPase pH, PG9 Ab binder) | NR1D1 mod conf 29 | RORg DNA counter inactive
COc1cccc(NC(=O)CSc2nnc3ccc(-c4ccccn4)nn23)c1	NR1D1 modulator 35.3 | NR1D1 mod conf inactive
Fc1ccc(Cn2ccc3ccc(-c4ccc5ccn(Cc6ccc(F)cc6)c5c4)cc32)cc1	none (no result: V-ATPase pH, PG9 Ab binder)
O=c1c2ccccc2n(Cc2ccno2)n1[C@@H](Cc1ccccc1)Cn1cc(-c2ccc(-c3ccccc3)cc2)nn1	none (no result: V-ATPase pH, PG9 Ab binder)
CCOC(=O)C1CCN(c2c(-c3ccccc3)c3cc(Cl)ccc3[nH]c2=O)CC1	NR1D1 modulator 37 | NR1D1 mod conf inactive
COc1cc(C(=O)Nc2ccc(Oc3ncnc4sc(-c5ccccc5)cc34)cc2)cc(OC)c1OC	NR1D1 modulator 30 | NR1D1 mod conf inactive
CSc1nc(N)c(C(=O)NC2CCCCC2)s1	NR1D1 modulator 23 | NR1D1 mod conf inactive
COc1cc2c(cc1OC)CN(Cc1ccccc1)CC2	none
CCN(CC)CCCNC(=O)c1cn(C(C)c2ccccc2)nn1 (stereo unspecified)	none (no result: V-ATPase pH, PG9 Ab binder)
O=C(/C=C/c1ccc(Cl)c([N+](=O)[O-])c1)Nc1ccc(NC(=O)c2ccco2)cc1	none
CC(C)(C)c1ccc(C(=O)OCC(=O)N2CCC(c3ccccc3)=N2)cc1	NR1D1 modulator 14 | NR1D1 mod conf inactive
CN(C)C(=O)CSc1nc(-c2cccs2)c(-c2cccs2)[nH]1	NR1D1 modulator 22 | NR1D1 mod conf 24
Cc1cc(C)c(C#N)c(SCCS(=O)(=O)c2ccc(C(C)(C)C)cc2)n1	NR1D1 modulator 24 | NR1D1 mod conf inactive
CC(C)c1ccc(C(=O)Nc2cc(Cl)ccc2C(=O)O)cc1	none (no result: V-ATPase pH, PG9 Ab binder)
C/C(C=NNC(=O)CSc1nc2ccccc2n1C)=C\c1ccccc1	none (no result: V-ATPase pH, PG9 Ab binder)
CCN(C(=O)CSc1nc(C)nc2sc(C)c(C)c12)c1ccc(F)cc1	NR1D1 modulator 24 | NR1D1 mod conf inactive
COc1ccc(-c2ccc3oc(-c4ccsc4)cc(=O)c3c2)cc1F	NR1D1 modulator 66 | NR1D1 mod conf 31
COc1ccc2nc(SCC(=O)Nc3ccc4sc(C)nc4c3)c(C#N)cc2c1	NR1D1 modulator 92 | NR1D1 mod conf 123 | RORg DNA counter inactive
CCOC(=O)c1c(NC(=O)CSc2nc3cc(Cl)ccc3s2)sc(C(C)=O)c1C	NR1D1 modulator 65 (no result: V-ATPase pH) | NR1D1 mod conf inactive
Cc1cccc(NC(=O)C2CCCN2S(=O)(=O)c2cccc3cccnc23)c1C (stereo unspecified)	none (no result: V-ATPase pH, PG9 Ab binder)
O=C(CSc1nnc(-c2cnccn2)n1-c1ccccc1)Nc1ccc2c(c1)OCCO2	none (no result: V-ATPase pH, PG9 Ab binder)
O=C(COc1ncnc2c(Cl)cc(Cl)cc12)N1CCCCC1	none
CSC1=C(C#N)C(c2ccccc2Cl)C2=C(N1)c1ccccc1C2=O (stereo unspecified)	NR1D1 modulator 62 | NR1D1 mod conf 20
CCn1nc(NC(=O)CC(C)C)c2cc3cccc(C)c3nc21	NR1D1 modulator 24 | NR1D1 mod conf inactive
O=C(CCc1c[nH]c2ccccc12)NCCc1ccccc1	none
C[C@@H]1CN([C@@H](C)COC(=O)C(C)(C)C)C(=O)c2cc(NC(=O)Nc3ccccc3)ccc2O[C@@H](C)CCCCO[C@H]1CN(C)S(=O)(=O)c1ccc(F)cc1	none (no result: V-ATPase pH, PG9 Ab binder)
CN(Cc1ccccc1)Cc1nc2c(c(=O)n(C)c(=O)n2C)n1Cc1ccccc1Cl	NR1D1 modulator 31 | NR1D1 mod conf 50
Cc1nc(C)c(-c2ccc(SCC(=O)Nc3cccc(Cl)c3C)nn2)s1	NR1D1 modulator 16 | NR1D1 mod conf inactive
CCN1CCN(C(=O)CN(CCc2ccccc2)S(C)(=O)=O)CC1	none
CC(C)c1nc2sc3c(=O)[nH]cnc3c2c2c1CCCC2	NR1D1 modulator 25 | NR1D1 mod conf inactive
Cc1ccccc1NC(=O)c1cccc2c1-c1ccccc1C2=O	none (no result: V-ATPase pH, PG9 Ab binder)
C[C@H]1COc2cccc(N3CCCC3)c2S(=O)(=O)N1C	none (no result: V-ATPase pH, PG9 Ab binder)
CCOC(=O)c1c(C)nc2sc3c(=O)n(-c4ccc(C(C)=O)cc4)cnc3c2c1-c1ccc(OC)cc1	NR1D1 modulator 31 | NR1D1 mod conf 19
COc1ccc(C(=O)O[C@@H]2CCC[C@@]3(C(=O)N(Cc4ccccc4)c4ccccc43)[C@H]2NC(=O)CCc2ccccc2)cc1OC	none (no result: V-ATPase pH, PG9 Ab binder)

Screening data from PubChem BioAssay.
